# Source: the supplement of paper PMC12632987
# Over roughly 4,500 sequences, “median log2 fold change of GCK-ALFA target abundance (FLAG IP / Myc IP barcode read proportion)” has its median near 0.078; the lowest 2% begin near -0.6. The entries come from a sample that favours the lowest values as a whole.
# B1: GBRAP_35_5544 (protein)
# chain: MEEEETVEMLLNTMEDIVLALPDVSPEEQLILTKHLIKLAKLAIEEKPKNKELLKRGIEALKEAIKIVKESDLPEEEKEKLLKELEEAKEKFEKLLKKVE
# B2: GBRAP_35_5545 (protein)
# chain: DFDEETVEMLLNTMEDIVLALPDVSPEEKLILARHLIDLAEKAIEEKPKNVELLKRGIEVLERAIEIVKASDLPEEEREELIERLEEVKEKFEKLLKENE
# B3: GBRAP_35_5547 (protein)
# chain: DPETETVEMLLNTMEDIVLALPDVSPEDLETLTKHLIDLANLAIEEKPKNKELLERLIKALEEAIKIVEASDLPEEVKAELLKELEKARKEAEKLLEKVK
# B4: GBRAP_128_3307 (protein)
# chain: MDEELLEEARELIERLKEADEEEAAELVREIAELLEKATPEEREEIAELFEEALKELSAEKLDVVADTLRELIPKATPETANVLADLQVEALNLAEEKEE
# B5: GBRAP_160_4379 (protein)
# chain: SEELKELKEEVKKLKEEFKEEAKDLSTAEVRTLAIGVLSEIAALVWSNEAVSEETKDKIMKIIDDAIAKIRANADASPEEIVAIVTEAFDKIIELIEKEE
# B6: GBRAP_125_3112 (protein)
# chain: NMEEILEALRIILKALGFDEEEIEEAVRLAREYGIKGTMIAAALALGWEEVAELLEKLSEEEVKEALLRTAEKIKENPELTPEEVKELLKEVLKEILEKK
# B7: GBRAP_11_2866 (protein)
# chain: NKEKLKEIAELLEKLIEVLERLLEEGVDNEELREEALKLAKEILELVKKYSDEADVKLAEYALELLEKAEEDPANAEQYVQEALAFARVLLGNVLLRIDE
# B8: GBRAP_52_6101 (protein)
# chain: AAAEAEALVERLLALVRAGREAEARAEAAALAAEMDEARLRVLTEALAARARAAAPEDLDAVWRLAELLADELEAAGWPDVLVDDLLAATAAALYERELA
# B9: GBRAP_128_3576 (protein)
# chain: SDEEILEKAKELIKKIIESDVEEAKKYAEELAKLLKEADPETREKIVELILEALPKLSVEKLEVLADVFREQRPKADPETANLLAEIEVEALNEAVEKEE
# B10: GBRAP_166_4948 (protein)
# chain: SLEEVIEETREFIRELAERMKTLNDEERLDALIEIAERLEEARKAGVSEEDLLELVREALELVKEAGGSVEQFVGALDMFVDLDEEELDKVAEIAEEVKA
# B11: GBRAP_137_3672 (protein)
# chain: MIDAKIEIEDGLAYAELTYKGSLEEAKKAAEIAEEIAGKIPGIAISTKVDEDGTLTIDLGGTLEQIMKFLKELAKALNVTINVTIKDLDTGETTKETIKA
# B12: GBRAP_160_4310 (protein)
# chain: KEELEALKKEVKEIFEEAKKLIEGETKEQQKAIVKVALGEVILLAFESPAITEEAEEKIAEIADEAIATLDANPDLTTEEIKKLLEEAEKKILELIEKLK
# B13: GBRAP_74_6571 (protein)
# chain: MEKYTKEMKAAAAAGDVKKAIKIVEEMIEKGIKKVSAEFLNALATIAEKHLPKATPEEQERFIDAASELVDLVLESEQDEETYKALNKLITALYEAELAR
# B14: GBRAP_57_6475 (protein)
# chain: MERLKAVEEAAERALALIDARAPREEILAAVRELAELLSEETLRDVLLIADPEAPEDLSKEEAIARLVALAAAYLDAGDYDGLRRLVELMLGTAEMDFEE
# B15: GBRAP_39_5697 (protein)
# chain: EREEEAEDTFSYLEAIGAKYQVEEKISLEEARERTRELAERFIKEHPEIAEVLKELLELAEKAGDLAILALLGLLLRAEEGTPLEEIKKDAELLIEYLKS
# B16: GBRAP_125_2965 (protein)
# chain: SEEEALEALAIIAKALGFDEDEVEEAVELARRFGLKKTLIALFLAEGYEEVADLVEKLTEEEAREVAKKLAEEIKKNPELTPEEVVELAKKLFEEVIAKK
# B17: GBRAP_80_6822 (protein)
# chain: MEEELEANLKALEAVDPEIAKIVREIVEIARELGVPLETLVRLAKAILELAKVDKEKARELAEELLEELREEREEGDREGALAELVDAESEALLEVEELE
# B18: GBRAP_184_5158 (protein)
# chain: KVLERTIEADNLEELKKKLKEIKEEAAKTKADLIVVLNLKELTKEMLETALSTLGEIKKEGLAPSITLLIENEMNDEQIDFALKLADEAGVTLVVAIPDE
# B19: GBRAP_160_4463 (protein)
# chain: KEEVKEAVEELRERVEEVLEDSENMSPEQILLAVAVEVGSSLLEWEEEGKISDEQAEILAKAIDELLRLAKEEKNASPEEAKKRAREIVEKAAKEILAAA
# B20: GBRAP_78_6736 (protein)
# chain: EIEELIDKALEELNRAARLAQQFPLEEQTELLDLIIDASTLLEEAEEEGFDLKLLEEALKKLKEALKLAKKLKTPLAEKLAKELEEAIKLVEKAIKLVKE
# B21: GBRAP_128_3567 (protein)
# chain: STAAAVAQARALLEAIKAGDAATRRAAAEALVALLAAADPETREAITAEILERLPELSAEDLEVLADVFRAARPAADPATAEALAEIQVEALNEREEKEE
# B22: GBRAP_35_5597 (protein)
# chain: DTDQLAVDSLIDMIEATIEGIPELPVDTLVSITNLLIKDAEELRKQLKNNVEALERIAKALEKLKEALKKHHGDNPKVQETIEKVEKAIKELKEQAKKAL
# B23: GBRAP_184_5332 (protein)
# chain: KTLEVHIENLPIEEIIKKVEEAAKKAAEEGADLLISIDASGYSIEEIIELIKKIGEIAKKYGVKNVTLGIDKEVNEEEADKLIEEADKYGIRLVLPLKDE
# B24: GBRAP_184_5329 (protein)
# chain: KTLEVHIENLPIEEIKKKVEEALKEAAAQGAALSIYIDASGYSIEEIKELIEYIGELAKKYGVKDVTLGIDKAVNEEEADILIEIADKYGIRLVLPLEDE
# B25: GBRAP_83_6990 (protein)
# chain: KEKITVAANGDDIEEAAEIVIDLTKEEGYEVDVEIIATKEDWEKVLEMVERLAEAGIETDITVLAEGITEEEAKEKQKELEEIAKEHGVNINVKVYAIEP
# B26: GBRAP_83_6970 (protein)
# chain: MEKVDVVTTPDHVEEAAEAARDLAEEEGYEVTVILVGSPEEVLKSAEIVAEKLKDIKNVSIRAAVRGVRKEEAEKTKKKLEEIGKKYGLKVEFDAELIEE
# B27: GBRAP_106_2555 (protein)
# chain: SEEEKFEKLIKESREEAEKEIADTRAWLAARRDQLTPEEIRAIETYTKKYLVAKILHKAIEAGFITKEEAEEILKEALSKTDFTPEEAVKFTLEKIKELY
# B28: GBRAP_160_4810 (protein)
# chain: KEKAEKLMEEARKDLLETAEASADLPIEDRARLLEAEGYTSILDFEEELNISDETEEELDEVVDDLVARLLANPDLSREEVLALVEEAVERMKEIVEKEV
# B29: GBRAP_160_4809 (protein)
# chain: MEKAEKLLEEARKDLLETAEASKDLPIEDRARLLEAEGYTSILDFEEELNISDETEEKLAQVVDDLVATLLANPDLSDEEVLALVEEAAEKMKEIVKEEV
# Biological target: GABARAP, O95166
# Test: median log2 fold change of GCK-ALFA target abundance (FLAG IP / Myc IP barcode read proportion) (log2 ratio); each designed protein is fused to an ALFA-tag nanobody in HEK293 cells to bring the named protein to FLAG-tagged glucokinase (GCK); Myc marks an untargeted standard; higher = target protein stabilised (more abundant)
# Details: target protein: 3xFLAG-MCP-GCK-ALFA reporter; HEK293 landing pad (RPLP)
# Experimental: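 LABEL-seq trans screen in HEK293 landing-pad cells. Each de novo designed 100-aa effector handle, binding the indicated effector (E3 ligase, DUB or autophagy protein), is fused to a constant NbALFA target handle and induced with 2 ug/mL doxycycline. A FLAG-MCP-GCK-ALFA target and a Myc-MCP standard reporter were transfected, and after 48 h circRNA barcodes were recovered by anti-FLAG and anti-Myc IP and sequenced. The value is the median across barcodes (at least 3 per design) of log2(FLAG/Myc read-proportion ratio), with the two transfection replicates pooled. Negative values mean degradation and positive values mean stabilisation of the target.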
# GABARAP, O95166, sequence (O95166 whole entry, the tested form may be a part): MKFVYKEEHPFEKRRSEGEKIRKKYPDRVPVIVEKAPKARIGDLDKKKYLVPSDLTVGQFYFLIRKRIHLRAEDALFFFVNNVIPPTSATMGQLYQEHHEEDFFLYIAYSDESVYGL
row,Binder,median log2 fold change
1,B1,-0.612
2,B2,0.127
3,B3,0.0216
4,B4,0.0926
5,B5,0.234
6,B6,-0.66
7,B7,-0.0773
8,B8,-0.279
9,B9,0.00207
10,B10,0.0139
11,B11,0.117
12,B12,-0.615
13,B13,-0.298
14,B14,0.257
15,B15,0.186
16,B16,-0.872
17,B17,-0.574
18,B18,-0.0197
19,B19,-0.697
20,B20,-0.0442
21,B21,0.197
22,B22,0.00193
23,B23,-0.598
24,B24,-0.086
25,B25,-0.0785
26,B26,0.197
27,B27,-0.507
28,B28,-0.669
29,B29,-0.35
